# Test results published in the supplement of paper PMC12282887.
# ± gives the standard deviation of the averaged measurements.
# Tested on: E. coli BW25113 marRABp lux reporter
# Test: promoter activity interaction Z-score (Lux/OD deviation from empty-vector control); higher = stronger promoter induction by the compound
# Experimental: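 E. coli BW25113 (wild type or ΔmarA/ΔsoxS/Δrob) carrying pTU175 luxCDABE promoter reporters was grown in LB in 384-well plates at 37°C with each of 94 compounds at 4 two-fold concentrations, in biological duplicates. Luminescence and OD600 were read every 30 min for 12 h and integrated as AUC over 8 h (0-8 h WT, 1-9 h mutants). Lux AUC was divided by OD AUC; the interaction score is the residual of a Huber robust fit of each promoter against the empty-vector control, then Z-transformed per promoter.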
smiles,measurement,setting,value
CN(C)c1ccc(O)c2c1C[C@H]1C[C@H]3[C@H](N(C)C)C(O)=C(C(N)=O)C(=O)[C@@]3(O)C(O)=C1C2=O [Minocycline],promoter activity interaction Z-score,"0.062 µg/ml, genetic background: wild type",-0.0844 ± 0.21
same,promoter activity interaction Z-score,"0.062 µg/ml, genetic background: ΔmarA",0.0361 ± 0.21
same,promoter activity interaction Z-score,"0.062 µg/ml, genetic background: Δrob",0.129 ± 0.094
same,promoter activity interaction Z-score,"0.062 µg/ml, genetic background: ΔsoxS",-0.0813 ± 0.0076
same,promoter activity interaction Z-score,"0.12 µg/ml, genetic background: wild type",0.341 ± 0.081
same,promoter activity interaction Z-score,"0.12 µg/ml, genetic background: ΔmarA",0.0649 ± 0.098
same,promoter activity interaction Z-score,"0.12 µg/ml, genetic background: Δrob",0.115 ± 0.4
same,promoter activity interaction Z-score,"0.12 µg/ml, genetic background: ΔsoxS",0.221 ± 0.22
same,promoter activity interaction Z-score,"0.25 µg/ml, genetic background: wild type",0.449 ± 0.55
same,promoter activity interaction Z-score,"0.25 µg/ml, genetic background: ΔmarA",0.264 ± 0.17
same,promoter activity interaction Z-score,"0.25 µg/ml, genetic background: Δrob",0.436 ± 0.19
same,promoter activity interaction Z-score,"0.25 µg/ml, genetic background: ΔsoxS",0.173 ± 0.13
same,promoter activity interaction Z-score,"0.49 µg/ml, genetic background: wild type",3.58 ± 0.53
same,promoter activity interaction Z-score,"0.49 µg/ml, genetic background: ΔmarA",3.1 ± 1.2
same,promoter activity interaction Z-score,"0.49 µg/ml, genetic background: Δrob",1.07 ± 0.62
same,promoter activity interaction Z-score,"0.49 µg/ml, genetic background: ΔsoxS",2.67 ± 0.47
CC[C@H]1OC(=O)[C@H](C)[C@@H](O[C@H]2C[C@@](C)(OC)[C@@H](O)[C@H](C)O2)[C@H](C)[C@@H](O[C@@H]2O[C@H](C)C[C@H](N(C)C)[C@H]2O)[C@](C)(O)C[C@@H](C)C(=O)[C@H](C)[C@@H](O)[C@]1(C)O [Erythromycin],promoter activity interaction Z-score,"1.8 µg/ml, genetic background: wild type",0.316 ± 0.064
same,promoter activity interaction Z-score,"1.8 µg/ml, genetic background: ΔmarA",0.0943 ± 0.048
same,promoter activity interaction Z-score,"1.8 µg/ml, genetic background: Δrob",0.109 ± 0.022
same,promoter activity interaction Z-score,"1.8 µg/ml, genetic background: ΔsoxS",0.268 ± 0.14
same,promoter activity interaction Z-score,"3.7 µg/ml, genetic background: wild type",0.459 ± 0.1
same,promoter activity interaction Z-score,"3.7 µg/ml, genetic background: ΔmarA",0.54 ± 0.35
same,promoter activity interaction Z-score,"3.7 µg/ml, genetic background: Δrob",0.617 ± 0.38
same,promoter activity interaction Z-score,"3.7 µg/ml, genetic background: ΔsoxS",0.806 ± 0.22
same,promoter activity interaction Z-score,"7.3 µg/ml, genetic background: wild type",1.87 ± 0.21
same,promoter activity interaction Z-score,"7.3 µg/ml, genetic background: ΔmarA",1.31 ± 0.22
same,promoter activity interaction Z-score,"7.3 µg/ml, genetic background: Δrob",1.34 ± 0.3
same,promoter activity interaction Z-score,"7.3 µg/ml, genetic background: ΔsoxS",1.3 ± 0.3
same,promoter activity interaction Z-score,"14.7 µg/ml, genetic background: wild type",2.2 ± 0.17
same,promoter activity interaction Z-score,"14.7 µg/ml, genetic background: ΔmarA",2.59
CO[C@@H]1[C@@H](OC(N)=O)[C@@H](O)[C@H](Oc2ccc3c(O)c(NC(=O)c4ccc(O)c(CC=C(C)C)c4)c(=O)oc3c2C)OC1(C)C [Novobiocin],promoter activity interaction Z-score,"2.4 µg/ml, genetic background: wild type",-0.221 ± 0.081
same,promoter activity interaction Z-score,"2.4 µg/ml, genetic background: ΔmarA",-0.11 ± 0.13
same,promoter activity interaction Z-score,"2.4 µg/ml, genetic background: Δrob",0.0782 ± 0.013
same,promoter activity interaction Z-score,"2.4 µg/ml, genetic background: ΔsoxS",-0.0478 ± 0.0032
same,promoter activity interaction Z-score,"4.8 µg/ml, genetic background: wild type",0.022 ± 0.23
same,promoter activity interaction Z-score,"4.8 µg/ml, genetic background: ΔmarA",0.415 ± 0.36
same,promoter activity interaction Z-score,"4.8 µg/ml, genetic background: Δrob",-0.164 ± 0.31
same,promoter activity interaction Z-score,"4.8 µg/ml, genetic background: ΔsoxS",-0.107 ± 0.12
same,promoter activity interaction Z-score,"9.5 µg/ml, genetic background: wild type",-0.297 ± 0.13
same,promoter activity interaction Z-score,"9.5 µg/ml, genetic background: ΔmarA",0.318 ± 0.33
same,promoter activity interaction Z-score,"9.5 µg/ml, genetic background: Δrob",-0.282 ± 0.11
same,promoter activity interaction Z-score,"9.5 µg/ml, genetic background: ΔsoxS",-0.114 ± 0.18
same,promoter activity interaction Z-score,"19 µg/ml, genetic background: wild type",1.2 ± 0.98
same,promoter activity interaction Z-score,"19 µg/ml, genetic background: ΔmarA",5.2 ± 2.7
same,promoter activity interaction Z-score,"19 µg/ml, genetic background: Δrob",0.0504 ± 0.67
same,promoter activity interaction Z-score,"19 µg/ml, genetic background: ΔsoxS",1.48 ± 0.89
